Assay outcomes as filed in PubChem BioAssay.
hgDAF-12 ag: agonists of H. glycines DAF-12 nuclear receptor. HEK293 GAL4-hgDAF12 UAS-luciferase reporter, agonist luminescence; normalized to butyrate control. activation, % at 6.8 µM. hit rate 1.8% among 370,000;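 active means activation above a cutoff set at the mean of all screened compounds plus 3 SD, cut at about 10% in these data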;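 further: 0% = DMSO wells and 100% = sodium butyrate wells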
hcDAF12 agonist: activates DAF-12 receptor from parasite H. contortus; HEK293 hcDAF-12 lit1-tk-luc reporter, luminescence; 0% DMSO, 100% Δ7-dafachronic acid; AID 652067; activation, % at 6.8 µM; hit rate 1.4% among 370,000;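 active means activation above the mean of all tested compounds plus 3 SD, cut at about 5.5% in these data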;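 further: 100% = response to 3 µM Δ7-dafachronic acid high control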
esBAF inh: blocks esBAF chromatin remodeling in mouse ES cells. reporter increase, % at 12.5 µM. Bmi1-luciferase knock-in reporter, 24 h; 100% = twice the neutral-well signal. hit rate 2% among 350,000; in the data active means activation above about 40%;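 further: 0% = median of the plate's neutral control wells and 100% = double that signal; a rise in the Bmi1 reporter signal indicates esBAF inhibition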
DAX1 StAR inh: blocks DAX1 repression of SF-1 activated StAR promoter | hit rate 1.1% among 370,000 | HEK293T StAR-luciferase reporter, SF-1/DAX-1 repression relief | AID 652010 | inhibition, % at 6.8 µM;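 active means inhibition above the mean over all tested compounds plus 3 SD, cut at about 3.6% in these data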;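 further: 0% = DAX-1 cells with DMSO and 100% = cells lacking DAX-1 with DMSO; higher inhibition means more luminescence from relief of DAX-1 repression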
ssDAF12 agonist: activators of S. stercoralis DAF-12 nuclear receptor; HEK293 ssDAF-12/GRIP1 lit1-tk-luc reporter, luminescence; % of 3 µM dafachronic acid response; activation, % at 6.8 µM; hit rate 1% among 370,000;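 active means activation above the mean over all tested compounds plus 3 SD, cut at about 0.9% in these data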;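 further: 0% = DMSO-only wells and 100% = 3 µM delta7-dafachronic acid wells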
Wnt act: Wnt/beta-catenin pathway activation; activation, % at 9.35 µM; hit rate 1.2% among 300,000; Wnt/beta-catenin reporter cell assay, activator, plate reader; in the data active means activation above about 30%, passing the limit was not always enough;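 further: 0% = neutral control wells and 100% = positive control wells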
LXR ag: counter-screen for hcDAF-12 agonists: agonists of human LXR-beta; shares compounds with hcDAF12 agonist; HEK293 Gal4-LXR tk-luc reporter, luminescence, 24 h; normalized: DMSO 0%, positive control 100%; activation, % at 6.8 µM; 3,400 tested, under 10 active; AID 743027;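 active means mean percent activation of the reporter above a cutoff set as the average over tested compounds plus their standard deviation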
Target sequence (P55055 whole entry, looked up, the tested form may be a part): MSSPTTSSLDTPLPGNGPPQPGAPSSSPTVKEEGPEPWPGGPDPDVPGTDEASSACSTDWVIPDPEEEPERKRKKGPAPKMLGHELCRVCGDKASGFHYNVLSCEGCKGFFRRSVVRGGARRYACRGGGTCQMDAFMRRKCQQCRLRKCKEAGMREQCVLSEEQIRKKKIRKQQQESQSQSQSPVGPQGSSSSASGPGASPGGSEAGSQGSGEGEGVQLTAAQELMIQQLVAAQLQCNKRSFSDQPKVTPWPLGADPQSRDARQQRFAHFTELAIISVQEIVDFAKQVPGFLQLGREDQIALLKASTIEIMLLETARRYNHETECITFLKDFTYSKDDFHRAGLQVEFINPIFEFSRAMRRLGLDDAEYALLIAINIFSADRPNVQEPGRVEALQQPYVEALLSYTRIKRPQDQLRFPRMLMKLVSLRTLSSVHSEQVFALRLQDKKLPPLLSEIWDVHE
hcDAF12 ag: confirmation of H. contortus DAF-12 agonists | activation, % at 6.8 µM | hit rate 61% among 3,400 | HEK293 hcDAF-12 lit1-tk-luc reporter, luminescence; % of Δ7-dafachronic acid response | shares compounds with hcDAF12 agonist;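 active means mean activation across triplicate tests above the threshold derived from the earlier primary screen, cut at about 5.5% in these data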;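 further: 0% = DMSO only wells and 100% = 3 µM Δ7-dafachronic acid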
Numbers without * were called inactive; x = no result given. Rows were chosen to be rich in hits. Some 4.2% of all compounds tested hit in one or more screens of this group.

SMILES | hgDAF-12 ag | hcDAF12 agonist | esBAF inh | DAX1 StAR inh | ssDAF12 agonist | Wnt act | LXR ag | hcDAF12 ag
CCOC(=O)Nc1ccc2c3c(cccc13)-c1ccccc1-2 | 7 | 8.2* | 46* | 4.2* | 0 | 10 | 0 | 7.7*
CO[C@H]1CN(C)C(=O)c2ccc(NC(=O)NC(C)C)cc2OC[C@@H](C)N(Cc2cocn2)C[C@H]1C | x | x | 3 | x | x | x | x | x
NC(=O)c1ccccc1OCc1nc2ccccc2s1 | 13* | 14* | 16 | 2 | 0 | 42* | 1 | 14*
Fc1cccc2sc(Nc3nc4cc5c(cc4s3)OCCO5)nc12 | 2 | 10* | x | 2 | 0 | 18 | 2 | 20*
N#C/C(=C/c1ccc(C(=O)O)cc1)C(=O)Nc1ccccc1 | 0 | -1 | x | 0 | -1 | x | x | x
COc1ccccc1Cc1c(C(C)(C)C)nc2ccc(C)cn12 | 7 | 6.6* | -8 | 0 | 1 | 2 | 0 | 4
C=CCn1c(O)c(N=Nc2ccccc2[N+](=O)[O-])c2ccccc21 | 5 | 6.7* | 58* | 1 | 1.1* | 1 | 0 | 8.4*
COc1ccc(S(=O)(=O)NCC(=O)NCc2cc(=O)n(C)c(=O)n2C)cc1C | 0 | -1 | 0 | 1 | -1 | -4 | x | x
O=C(O)c1cc(N/N=C/c2cccc3ccccc23)ccc1Cl | 1 | 8.4* | 80* | 0 | 0 | 27 | 1 | 8.2*
Cn1c(=O)[nH]c(=O)c2c1nc1n2CCN1Cc1ccccc1 | -1 | -1 | 2 | -1 | -1 | x | x | x
Cc1noc(C)c1NC(=O)N(C)C[C@H]1Oc2c(NC(=O)c3ccc(-c4nccs4)cc3)cccc2C(=O)N([C@@H](C)CO)C[C@H]1C | x | x | 3 | x | x | x | x | x
O=C(NN=C(Cc1ccccc1)Cc1ccccc1)c1ccc(F)cc1 | 9 | 6.8* | x | 1 | -1 | 23 | 0 | 1
O=C(C[C@H]1CC[C@@H]2[C@H](COC[C@H](O)CN2C(=O)c2ccc(F)cc2)O1)Nc1nccs1 | x | x | -7 | x | x | x | x | x
COc1ccc(N=CC2=C(O)c3ccccc3C2=O)c(OC)c1 | 10 | 12* | -83 | 2 | 1.6* | 1 | 1 | 6.8*
O=C(O)c1ccccc1Nc1ccccc1C(=O)O | 0 | -2 | -12 | 0 | -1 | -1 | x | x
Cn1c(NC(=O)c2ccc(F)cc2)c(-c2cccs2)c(=O)c2ccccc21 | 0 | 0 | x | 0 | 0 | -5 | x | x
CC(=O)N(NC(=O)c1ccc(C)cc1)C1CC(=O)N(c2ccccc2Cl)C1=O (stereo unspecified) | -2 | 8.6* | x | -1 | -2 | x | 0 | 2
O=C(NCc1csc2ccc(Cl)cc12)Nc1ccccc1 | 0 | -1 | -4 | 0 | -2 | 28 | x | x
COc1ccc2nc(N3CCC(O)CC3)c(C#N)cc2c1 | 2 | 1 | 23 | 0 | -2 | 11 | x | x
Cc1ccc(C(=O)Nc2ccn(Cc3ccc(F)cc3)n2)o1 | 2 | 6.9* | x | 1 | 0 | x | 0 | 3
O=C(CSc1nnc2ccccn12)c1ccc2c(c1)OCCO2 | 9 | 6.6* | 8 | 3.8* | 0 | 16 | 1 | 4
COc1cccc(S(=O)(=O)N(C)C[C@@H]2Oc3ncc(-c4cccc(C(F)(F)F)c4)cc3C(=O)N([C@H](C)CO)C[C@@H]2C)c1 | x | x | -7 | x | x | x | x | x
O=C(NCCCN1CCOCC1)c1ccccc1N1C(=O)[C@@H]2Cc3c([nH]c4ccccc34)C(c3ccc(F)cc3)N2C1=O (stereo partly specified) | 2 | 1 | 14 | -1 | -1 | 0 | x | x
N#Cc1ccsc1NC(=O)CSc1nnnn1-c1ccc(O)cc1 | 5 | 7.4* | 26 | 0 | 0 | 11 | 0 | 5
CCOC(=O)N=Nc1c(O)n(C)c2ccccc12 | 5 | 7.3* | 4 | 0 | 0 | x | 0 | 2
CO[C@H]1CN(C)C(=O)c2cc(NS(=O)(=O)CC(F)(F)F)ccc2OC[C@H](C)N(Cc2cccnc2)C[C@H]1C | x | x | -5 | x | x | x | x | x
